We go through 12 molecules from PubChem BioAssay (NCI).

Values joined by “and” are separate entries in the source; they are usually repeats but may differ in a detail not shown here. Equal entries are not always repeated. Compounds without any hit were thinned out: in the full panel of roughly 83,000, 20% have a hit.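 Values shown are percent growth following 48 h exposure of cells in 96-well plates to a single concentration of compound; below 10 was considered active.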 Active and inactive are the calls of the source.

Among the test systems are SR leukemia; RPMI-8226 leukemia; OVCAR-5 ovarian; OVCAR-4 ovarian; SK-OV-3 ovarian; IGROV1 ovarian; HS 578T breast; NCI/ADR-RES ovarian; OVCAR-8 ovarian; OVCAR-3 ovarian.
What all share (assay): NCI-60 one-dose screen, 48 h (100 = growth as untreated, 0 = no growth, -100 = all killed)

As to `COc1ccc(C(=O)/C=C/c2ccc(OCc3cccc(C(F)(F)F)c3)c(OC)c2)cc1OC`, the growth was 36.8% (inactive) in the assay with SR leukemia (10 µM); 5.42% (active) with SR leukemia (100 µM); 29.7% (inactive) with RPMI-8226 leukemia (10 µM); -0.397% (active) with RPMI-8226 leukemia (100 µM); 109% (inactive) in the assay on OVCAR-5 ovarian (10 µM); 51.5% (inactive) in the assay on OVCAR-5 ovarian (100 µM). The growth in the assay on OVCAR-4 ovarian (10 µM) is 74.9% (inactive); with OVCAR-4 ovarian (100 µM), 20.3% (inactive); in the assay with SK-OV-3 ovarian (10 µM), 88.7% (inactive); in the assay on SK-OV-3 ovarian (100 µM), 20% (inactive); with IGROV1 ovarian (10 µM), 93.6% (inactive); in the assay on IGROV1 ovarian (100 µM), 5.18% (active). Also, the growth is 98.2% (inactive) in the assay on HS 578T breast (10 µM), 11.6% (inactive) in the assay on HS 578T breast (100 µM), 71.4% (inactive) in the assay with NCI/ADR-RES ovarian (10 µM) and -6.47% (active) with NCI/ADR-RES ovarian (100 µM).

Consider `CC1(C)C(N)=Nc2cc(OCCCCN3Cc4ccccc4C3)c(OCC3CC3)cc21`, for which the growth in the assay on SR leukemia (10 µM unless noted) was 93.4% (inactive); with RPMI-8226 leukemia (10 µM unless noted) it was 100% (inactive); in the assay on OVCAR-8 ovarian (10 µM unless noted), 76.2% (inactive); with OVCAR-5 ovarian (10 µM unless noted) it was 80.3% (inactive); in the assay with OVCAR-4 ovarian (10 µM unless noted), 82.6% (inactive); with SK-OV-3 ovarian (10 µM unless noted) it was 89% (inactive). Besides, the growth in the assay with IGROV1 ovarian (10 µM unless noted) is 79.4% (inactive); in the assay with OVCAR-3 ovarian (10 µM unless noted), 78% (inactive); with HS 578T breast (10 µM unless noted), 88.3% (inactive); in the assay on NCI/ADR-RES ovarian (10 µM unless noted), 92.6% (inactive).

Consider `O=C1/C(=C/c2ccc(F)c(F)c2)CN(C(=O)C(Cl)Cl)C/C1=C\c1ccc(F)c(F)c1`, for which the growth with SR leukemia (10 µM unless noted) is -21.2% (active); in the assay with RPMI-8226 leukemia (10 µM unless noted) it was -31.4% (active); in the assay on OVCAR-8 ovarian (10 µM unless noted) it was -95.4% (active); with OVCAR-5 ovarian (10 µM unless noted), -72.6% (active); in the assay with OVCAR-4 ovarian (10 µM unless noted) it was -67.1% (active); with SK-OV-3 ovarian (10 µM unless noted), -35% (active). For the same molecule, the growth is -84.5% (active) with IGROV1 ovarian (10 µM unless noted), -97% (active) in the assay on OVCAR-3 ovarian (10 µM unless noted), -38.5% (active) in the assay on HS 578T breast (10 µM unless noted) and -18% (active) in the assay on NCI/ADR-RES ovarian (10 µM unless noted).

As for `O=C(CN1C(=O)S/C(=C\C(Cl)=C\c2ccccc2)C1=O)NCCCn1ccnc1`, the growth in the assay on SR leukemia (10 µM unless noted) was 2.18% (active); in the assay with RPMI-8226 leukemia (10 µM unless noted), 0.978% (active); in the assay with OVCAR-8 ovarian (10 µM unless noted), 12.4% (inactive); with OVCAR-5 ovarian (10 µM unless noted), 80.1% (inactive); with OVCAR-4 ovarian (10 µM unless noted), 43.1% (inactive); with SK-OV-3 ovarian (10 µM unless noted) it was 86% (inactive). In addition, the growth in the assay with IGROV1 ovarian (10 µM unless noted) was 2.87% (active); in the assay on OVCAR-3 ovarian (10 µM unless noted), 1.07% (active); in the assay with HS 578T breast (10 µM unless noted), 51.7% (inactive); in the assay on NCI/ADR-RES ovarian (10 µM unless noted), 81.2% (inactive).

Turning to `Cc1ccc(NC(=O)c2ccc(CN3CCN(C)CC3)cc2)cc1Nc1nccc(-c2cccnc2)n1`, the growth in the assay on SR leukemia (10 µM unless noted) was 85.4% (inactive) and -22.5% (active); in the assay with RPMI-8226 leukemia (10 µM unless noted), 87.4% (inactive) and 38.3% (inactive); with OVCAR-8 ovarian (10 µM unless noted), 91.6% (inactive) and 67.7% (inactive); with OVCAR-5 ovarian (10 µM unless noted) it was 123% (inactive) and 97.5% (inactive); in the assay on OVCAR-4 ovarian (10 µM unless noted) it was 100% (inactive) and 93.1% (inactive); in the assay on SK-OV-3 ovarian (10 µM unless noted), 106% (inactive) and 107% (inactive). Moreover, the growth with IGROV1 ovarian (10 µM unless noted) was 119% (inactive) and 98.3% (inactive); in the assay with OVCAR-3 ovarian (10 µM unless noted), 110% (inactive) and 84% (inactive); in the assay on HS 578T breast (10 µM unless noted), 90.1% (inactive); in the assay with NCI/ADR-RES ovarian (10 µM unless noted), 101% (inactive) and 91.4% (inactive).

`Oc1ccccc1C=Nc1ccc(N2CCN(c3ccccc3)CC2)cc1`: the growth in the assay with SR leukemia (10 µM unless noted) was 98% (inactive); with RPMI-8226 leukemia (10 µM unless noted), 91% (inactive); with OVCAR-8 ovarian (10 µM unless noted), 96.9% (inactive); in the assay with OVCAR-5 ovarian (10 µM unless noted), 109% (inactive); in the assay with OVCAR-4 ovarian (10 µM unless noted), 91% (inactive); in the assay with SK-OV-3 ovarian (10 µM unless noted), 64.6% (inactive). Also, the growth with IGROV1 ovarian (10 µM unless noted) was 103% (inactive); in the assay on OVCAR-3 ovarian (10 µM unless noted) it was 100% (inactive); with HS 578T breast (10 µM unless noted) it was 105% (inactive); in the assay with NCI/ADR-RES ovarian (10 µM unless noted), 92.6% (inactive).

`O=C(/C=C/c1cccc(Oc2ccc(Cl)cc2)c1)c1ccccc1`: the growth was 53.5% (inactive) in the assay on SR leukemia (10 µM); -25.1% (active) in the assay on SR leukemia (100 µM); 0.961% (active) in the assay with RPMI-8226 leukemia (10 µM); -30.3% (active) in the assay with RPMI-8226 leukemia (100 µM); 91.8% (inactive) in the assay on OVCAR-8 ovarian (10 µM); -50.8% (active) in the assay on OVCAR-8 ovarian (100 µM). Further, the growth in the assay with OVCAR-5 ovarian (10 µM) is 96% (inactive); in the assay on OVCAR-5 ovarian (100 µM), -82.2% (active); in the assay with OVCAR-4 ovarian (10 µM), 90.3% (inactive); in the assay with OVCAR-4 ovarian (100 µM) it was -80.1% (active); with IGROV1 ovarian (10 µM), 102% (inactive); in the assay with IGROV1 ovarian (100 µM), -49.9% (active). Besides, the growth with OVCAR-3 ovarian (10 µM) was 93.3% (inactive); in the assay with OVCAR-3 ovarian (100 µM) it was -94.3% (active); in the assay with HS 578T breast (10 µM) it was 97.5% (inactive); in the assay on HS 578T breast (100 µM), -28.2% (active); in the assay with NCI/ADR-RES ovarian (10 µM), 98.8% (inactive); with NCI/ADR-RES ovarian (100 µM), -46.5% (active).

As to `CCNC(=S)n1nc(SC)c(C(=O)OCC)c1N`, the growth is 89.2% (inactive) with SR leukemia (10 µM unless noted); 110% (inactive) in the assay on RPMI-8226 leukemia (10 µM unless noted); 110% (inactive) in the assay with OVCAR-8 ovarian (10 µM unless noted); 84.8% (inactive) with OVCAR-5 ovarian (10 µM unless noted); 96.7% (inactive) with OVCAR-4 ovarian (10 µM unless noted); 94% (inactive) in the assay on SK-OV-3 ovarian (10 µM unless noted). The growth with IGROV1 ovarian (10 µM unless noted) was 90.6% (inactive); in the assay on OVCAR-3 ovarian (10 µM unless noted) it was 97.7% (inactive); in the assay on HS 578T breast (10 µM unless noted), 110% (inactive); in the assay with NCI/ADR-RES ovarian (10 µM unless noted), 94.8% (inactive).

As for `O=C(c1cccc(Br)c1)N1CCN(c2ccnc3cc(Cl)ccc23)CC1`, the growth in the assay on SR leukemia (10 µM unless noted) was 118% (inactive); with RPMI-8226 leukemia (10 µM unless noted), 70.7% (inactive); in the assay on OVCAR-8 ovarian (10 µM unless noted), 80.2% (inactive); with OVCAR-5 ovarian (10 µM unless noted), 90% (inactive); in the assay with OVCAR-4 ovarian (10 µM unless noted), 54.9% (inactive); with SK-OV-3 ovarian (10 µM unless noted), 98.3% (inactive). Also, the growth in the assay on IGROV1 ovarian (10 µM unless noted) is 90.6% (inactive); with OVCAR-3 ovarian (10 µM unless noted), 86.9% (inactive); in the assay with HS 578T breast (10 µM unless noted), 112% (inactive); in the assay with NCI/ADR-RES ovarian (10 µM unless noted) it was 88.1% (inactive).

For `Nc1n[nH]c2cccc(C#Cc3cccc(C(=O)Nc4ccc(CN5CCOCC5)c(C(F)(F)F)c4)c3)c12`, the growth was 36.1% (inactive) in the assay on SR leukemia (10 µM unless noted); 16.4% (inactive) with RPMI-8226 leukemia (10 µM unless noted); 12.5% (inactive) with OVCAR-8 ovarian (10 µM unless noted); 41.2% (inactive) in the assay with OVCAR-5 ovarian (10 µM unless noted); 47.2% (inactive) in the assay on OVCAR-4 ovarian (10 µM unless noted); 88.8% (inactive) with SK-OV-3 ovarian (10 µM unless noted). Also, the growth in the assay with IGROV1 ovarian (10 µM unless noted) was 18.6% (inactive); in the assay with OVCAR-3 ovarian (10 µM unless noted) it was 60.5% (inactive); in the assay on HS 578T breast (10 µM unless noted) it was 29.5% (inactive); in the assay with NCI/ADR-RES ovarian (10 µM unless noted), 18.4% (inactive).

For the molecule `COc1cccc(C2C(C#N)=C(N)Oc3cc(OCCCCCC[P+](c4ccccc4)(c4ccccc4)c4ccccc4)ccc32)c1` (centres undefined), the growth is -48.8% (active) in the assay on SR leukemia (10 µM unless noted); -36.4% (active) in the assay with RPMI-8226 leukemia (10 µM unless noted); 1.01% (active) in the assay with OVCAR-8 ovarian (10 µM unless noted); -2.3% (active) in the assay on OVCAR-5 ovarian (10 µM unless noted); 2.58% (active) with OVCAR-4 ovarian (10 µM unless noted); -33.5% (active) in the assay on SK-OV-3 ovarian (10 µM unless noted). Further, the growth was -55.8% (active) in the assay on IGROV1 ovarian (10 µM unless noted), -81.3% (active) with OVCAR-3 ovarian (10 µM unless noted), -16.5% (active) in the assay on HS 578T breast (10 µM unless noted) and 85.2% (inactive) with NCI/ADR-RES ovarian (10 µM unless noted).

In the case of `Clc1ccc2c(NCCN3CCN(c4ccnc(N5CCCC5)n4)CC3)ccnc2c1`, the growth in the assay with SR leukemia (10 µM unless noted) was -12.2% (active); with RPMI-8226 leukemia (10 µM unless noted), -10.6% (active); with OVCAR-8 ovarian (10 µM unless noted) it was 36.8% (inactive); with OVCAR-5 ovarian (10 µM unless noted), 68.8% (inactive); with OVCAR-4 ovarian (10 µM unless noted), 57.8% (inactive); in the assay with SK-OV-3 ovarian (10 µM unless noted) it was 90% (inactive). For the same molecule, the growth is 47.8% (inactive) in the assay with IGROV1 ovarian (10 µM unless noted), 40.8% (inactive) with OVCAR-3 ovarian (10 µM unless noted), 76.4% (inactive) in the assay with HS 578T breast (10 µM unless noted) and 49% (inactive) in the assay with NCI/ADR-RES ovarian (10 µM unless noted).
